The values that follow come from PubChem BioAssay (NCI).

Some test systems named below: HCT-15 colon; HT29 colon; SNB-75 CNS; SNB-19 CNS; U251 CNS; PC-3 prostate; SK-MEL-5 melanoma; UACC-62 melanoma; LOX IMVI melanoma; SK-MEL-28 melanoma; SK-MEL-2 melanoma; EKVX NSCLC; SN12C renal; UO-31 renal; TK-10 renal; ACHN renal; CAKI-1 renal; A498 renal; CCRF-CEM leukemia; MOLT-4 leukemia.
Common to all, as to test: NCI-60 one-dose screen, 48 h (100 = growth as untreated, 0 = no growth, -100 = all killed)
What all share (settings): 10 µM unless noted

Compounds without any hit were thinned out: in the full panel of roughly 83,000, 20% have a hit.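 Growth was measured after 48 h exposure to one concentration of compound in 96-well plates. Values under 10 count as active.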 A number with no mark means an inactive call. The source made the active and inactive calls.

As for `CN(C)CCCn1c2c(c3cnccc3c1=O)C(=O)c1ccccc1-2`, the growth in the experiment with HCT-15 colon was -3.54% (active); with HT29 colon, -2.38% (active); in the experiment on SNB-75 CNS, 10.6%; with SNB-19 CNS, 1.02% (active); in the experiment on U251 CNS it was 0.151% (active); with PC-3 prostate, -5.36% (active). Besides, the growth in the experiment with SK-MEL-5 melanoma was -75.8% (active); in the experiment on UACC-62 melanoma it was -64.6% (active); in the experiment on LOX IMVI melanoma, -44.9% (active); in the experiment on SK-MEL-28 melanoma, -28.1% (active); in the experiment with SK-MEL-2 melanoma it was -13.5% (active); in the experiment with EKVX NSCLC it was 40.9%. Also, the growth in the experiment on SN12C renal is 1.1% (active); in the experiment with UO-31 renal, -39% (active); in the experiment with TK-10 renal it was 3.67% (active); in the experiment on ACHN renal it was -25.9% (active); with CAKI-1 renal it was 1% (active); in the experiment with A498 renal it was 25.8%. Further, the growth was 9.81% (active) with CCRF-CEM leukemia and -2.22% (active) in the experiment on MOLT-4 leukemia.

As for `COc1ccc(/C=N/Nc2c3ccccc3nc3ccccc23)cc1`, the growth in the experiment on HCT-15 colon is 92.6%; in the experiment with HT29 colon it was 93.9%; in the experiment on SNB-75 CNS it was 93.4%; in the experiment with SNB-19 CNS, 92.4%; in the experiment with U251 CNS, 93.4%; in the experiment with PC-3 prostate it was 83.1%. In addition, the growth in the experiment on SK-MEL-5 melanoma was 90.4%; in the experiment on UACC-62 melanoma it was 91.1%; with LOX IMVI melanoma it was 92.9%; in the experiment on SK-MEL-28 melanoma, 108%; in the experiment on SK-MEL-2 melanoma it was 82.2%; with EKVX NSCLC, 86.9%. Also, the growth is 91% in the experiment with SN12C renal; 76.1% in the experiment on UO-31 renal; 107% with TK-10 renal; 98.9% in the experiment with ACHN renal; 88.2% with CAKI-1 renal; 69.6% in the experiment on A498 renal. Also, the growth was 90.8% in the experiment with CCRF-CEM leukemia and 90.3% in the experiment on MOLT-4 leukemia.

For `O=c1oc2c(cc1-c1ccccc1)c[n+]([O-])c1ccccc21`, the growth in the experiment with HCT-15 colon is 103%; in the experiment on HT29 colon, 103%; in the experiment with SNB-75 CNS, 93%; in the experiment with SNB-19 CNS it was 97.9%; in the experiment on U251 CNS, 97.9%; in the experiment with PC-3 prostate, 97%. Moreover, the growth in the experiment on SK-MEL-5 melanoma is 98.1%; with UACC-62 melanoma it was 97.4%; with LOX IMVI melanoma it was 101%; in the experiment with SK-MEL-28 melanoma it was 109%; in the experiment on SK-MEL-2 melanoma, 109%; in the experiment on EKVX NSCLC, 98.1%. The growth in the experiment with SN12C renal was 97.2%; in the experiment with UO-31 renal it was 90.4%; with TK-10 renal, 107%; with ACHN renal, 97.3%; with CAKI-1 renal, 90.6%; in the experiment on A498 renal, 105%. The growth is 101% in the experiment with CCRF-CEM leukemia and 102% in the experiment on MOLT-4 leukemia.

For the compound `CN(C)c1ccc(CNCCO)cc1`, the growth is 106% in the experiment on HCT-15 colon; 69.1% in the experiment on HT29 colon; 101% in the experiment with SNB-75 CNS; 98.5% in the experiment on SNB-19 CNS; 89.4% in the experiment with U251 CNS; 68.5% in the experiment with PC-3 prostate. The growth with SK-MEL-5 melanoma is 99.9%; in the experiment on UACC-62 melanoma it was 90.2%; in the experiment with LOX IMVI melanoma, 102%; in the experiment with SK-MEL-28 melanoma, 81.7%; in the experiment on SK-MEL-2 melanoma, 65.8%; in the experiment on EKVX NSCLC, 103%. In addition, the growth is 99.9% in the experiment with SN12C renal; 91.5% in the experiment with UO-31 renal; 82.9% in the experiment on TK-10 renal; 102% in the experiment with ACHN renal; 101% with CAKI-1 renal; 111% in the experiment on A498 renal. The figures for the growth in the experiment on CCRF-CEM leukemia and with MOLT-4 leukemia were 88.4% and 99%, respectively.

On to `COc1cc2c(c(OC)c1OC)C(=O)CC(c1cccc(C(=O)Nc3ccccc3Br)c1)O2` (stereo not given), for which the growth in the experiment on HCT-15 colon is 88.1%; in the experiment on HT29 colon, 84%; with SNB-75 CNS, 76.2%; in the experiment on SNB-19 CNS, 88.4%; with U251 CNS it was 94.8%; in the experiment with PC-3 prostate, 68.4%. For the same compound, the growth is 80.2% in the experiment on SK-MEL-5 melanoma; 80.8% with UACC-62 melanoma; 84.2% in the experiment on LOX IMVI melanoma; 104% in the experiment on SK-MEL-28 melanoma; 87.7% with SK-MEL-2 melanoma; 99.1% in the experiment with EKVX NSCLC. Besides, the growth is 80% in the experiment on SN12C renal; 70.2% with UO-31 renal; 94.2% in the experiment on TK-10 renal; 89.7% in the experiment on ACHN renal; 84.6% with CAKI-1 renal; 91% in the experiment with A498 renal. Besides, the growth is 68.9% with CCRF-CEM leukemia and 68.6% with MOLT-4 leukemia.

As to `O=C(Nc1cccnc1Nc1ccccc1)c1cn(Cc2cccc(Oc3ccccc3)c2)nn1`, the growth in the experiment on HCT-15 colon was 30.5%; in the experiment with HT29 colon, 38.2%; in the experiment on SNB-75 CNS, 47.6%; in the experiment with SNB-19 CNS it was 64.5%; with U251 CNS it was 54.4%; with PC-3 prostate, 49.3%. Moreover, the growth in the experiment on SK-MEL-5 melanoma was 26.6%; with UACC-62 melanoma it was 32.8%; in the experiment on LOX IMVI melanoma, 37%; in the experiment with SK-MEL-28 melanoma, 55.1%; in the experiment on SK-MEL-2 melanoma, 75.6%; in the experiment with EKVX NSCLC, 59.8%. Further, the growth in the experiment on SN12C renal was 56.7%; with UO-31 renal it was 51.8%; in the experiment on TK-10 renal, 82.1%; in the experiment with ACHN renal it was 76.6%; in the experiment with CAKI-1 renal, 69.6%; with A498 renal it was 45.3%. Further, the growth with CCRF-CEM leukemia is 47.4%; in the experiment with MOLT-4 leukemia, 31.1%.

For the compound `COc1ccc(/C=C(/C(=O)N2CCNCC2)c2cc(OC)c(OC)c(OC)c2)cc1O`, the growth with HCT-15 colon is 96.6%; with HT29 colon it was 88.1%; in the experiment with SNB-75 CNS, 28.1%; in the experiment with SNB-19 CNS, 38.4%; in the experiment with U251 CNS it was 19.6%; in the experiment on PC-3 prostate it was 26.8%. Moreover, the growth with SK-MEL-5 melanoma is 40%; in the experiment on UACC-62 melanoma, 32.5%; in the experiment on LOX IMVI melanoma, 44%; in the experiment on SK-MEL-28 melanoma, 55.5%; with SK-MEL-2 melanoma it was 10.8%; with EKVX NSCLC, 84.1%. Besides, the growth in the experiment on SN12C renal was 54.6%; in the experiment on UO-31 renal, 89.7%; with TK-10 renal, 92.4%; in the experiment with ACHN renal, 103%; with CAKI-1 renal, 93.1%; in the experiment on A498 renal it was 59%. The growth in the experiment with CCRF-CEM leukemia is 15.4%; with MOLT-4 leukemia, 25.5%.
